Measured values as given in the supplement of paper PMC6555819.

Columns and labels:
Assay in all cases: PBM binding z-score (relative to random genomic background probes); higher = stronger binding; sequences stand for … in GC…GCGATTGACAGCGTAGAATGAAGG
[1] = tested on: FXR:RXRa (NR concentration 270 nM, RXRa partner concentration 90 nM)
In short: (§1)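 Binding buffer was PBS pH 7.4 with 2% milk, 0.02% Triton X-100, 1 mM DTT, 0.2 mg/mL BSA and 0.4 mg/ml salmon testes DNA. In it, ligand-free nuclear receptor dimers were incubated 1 h on custom Agilent 4×180K protein-binding microarrays carrying double-stranded probes. Antibodies against each partner (one per run) detected binding, and z-scores were calculated against random background probes after regression normalization of scanned fluorescence.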

[2] = tested on: LXRa:RXRa (NR concentration 270 nM, RXRa partner concentration 90 nM)
In short: as §1

[3] = tested on: LXRa homodimer (NR concentration 270 nM)
In short: as §1

[4] = tested on: LXRb:RXRa (NR concentration 270 nM, RXRa partner concentration 90 nM)
In short: as §1

[5] = tested on: LXRb homodimer (NR concentration 270 nM)
In short: as §1

[6] = tested on: PPARa:RXRa (NR concentration 270 nM, RXRa partner concentration 90 nM)
In short: as §1

[7] = tested on: PPARg:RXRa (NR concentration 180 nM, RXRa partner concentration 90 nM)
In short: as §1

[8] = tested on: PPARg:RXRa 270nM:90nM, anti-RXR (NR concentration 270 nM, RXRa partner concentration 90 nM)
In short: as §1

[9] = tested on: PPARg:RXRa 30nM:10nM, anti-RXR (NR concentration 30 nM, RXRa partner concentration 10 nM)
In short: as §1

[10] = tested on: PPARg:RXRa 90nM:30nM, anti-RXR (NR concentration 90 nM, RXRa partner concentration 30 nM)
In short: as §1

[11] = tested on: PPARg:RXRa DBDmut IVT, anti-RXR (DBD mutation: RXRa K156A/R161A, NR concentration 270 nM, RXRa partner concentration 90 nM)
In short: as §1

[12] = tested on: PPARg:RXRa IVT, anti-PPARg (NR concentration 270 nM, RXRa partner concentration 90 nM)
In short: as §1

[13] = tested on: PPARg DBDmut:RXRa IVT, anti-PPARg (DBD mutation: PPARg1 K132A/R137A, NR concentration 270 nM, RXRa partner concentration 90 nM)
In short: as §1

[14] = tested on: PPARg DBDmut IVT, anti-PPARg (DBD mutation: PPARg1 K132A/R137A, NR concentration 270 nM)
In short: as §1

[15] = tested on: PPARg homodimer (NR concentration 180 nM)
In short: as §1

[16] = tested on: PXR:RXRa (NR concentration 270 nM, RXRa partner concentration 90 nM)
In short: as §1

[17] = tested on: PXR homodimer (NR concentration 270 nM)
In short: as §1

[18] = tested on: RARa:RXR (NR concentration 270 nM, RXRa partner concentration 90 nM)
In short: as §1

[19] = tested on: RARa homodimer (NR concentration 270 nM)
In short: as §1

[20] = tested on: RARb:RXRa (NR concentration 270 nM, RXRa partner concentration 90 nM)
In short: as §1

Sequence | PBM binding z-score [1] | PBM binding z-score [2] | PBM binding z-score [3] | PBM binding z-score [4] | PBM binding z-score [5] | PBM binding z-score [6] | PBM binding z-score [7] | PBM binding z-score [8] | PBM binding z-score [9] | PBM binding z-score [10] | PBM binding z-score [11] | PBM binding z-score [12] | PBM binding z-score [13] | PBM binding z-score [14] | PBM binding z-score [15] | PBM binding z-score [16] | PBM binding z-score [17] | PBM binding z-score [18] | PBM binding z-score [19] | PBM binding z-score [20]
ATATGTAGGTTACATCCCGGTCATTCAGGCTATG | 1.09 | 3.77 | 3.88 | 1.83 | 1.18 | 3.66 | 4.96 | 4.25 | 1.8 | 3.35 | 7.52 | 7.38 | 2.01 | 2.46 | 1.78 | 1.39 | 0.762 | 1.6 | 0.487 | 1.99
GCGATTGGGGCAAAGCAGGTTACCATAAGGTTGG | 0.351 | 0.0851 | -0.253 | 0.678 | -0.273 | 1.11 | 0.77 | 0.405 | -0.0974 | 0.132 | 2.25 | 1.69 | -0.0926 | -0.514 | 0.213 | 0.707 | -0.215 | 1.13 | 0.0153 | 0.946
TAGCCTAGGTCATTGGGCCAGTATCGTACGCATC | 4.61 | 3.37 | 0.842 | 2.55 | 0.185 | 3.85 | 3.26 | 3.52 | 0.601 | 2.34 | 2.91 | 3.95 | 0.593 | -0.521 | 1.11 | 1.68 | -0.331 | 2.39 | 0.0894 | 3.85
CCTGCTAGGTCATGGTCAGCTCATCTACAGTATG | 3.3 | 2.63 | 0.179 | 1.95 | 0.157 | 3.42 | 2.25 | 2.85 | 0.448 | 1.72 | 4.36 | 3.86 | -0.0537 | -0.157 | 1.09 | 1.52 | -0.186 | 2.4 | 0.349 | 4.08
ACTAGCAGGCCAAGTTTGGGTCAATCAAACAAAG | 0.471 | 0.228 | -0.484 | 0.918 | -1.03 | 1.55 | -0.0982 | 0.263 | -0.327 | -0.105 | 0.842 | 0.959 | -0.753 | -0.879 | 0.326 | 0.526 | -0.382 | 1.33 | -0.558 | 1.65
GCTAGTTGGTCAGTAAAAAGTCACACACCGGTCG | 0.351 | 0.195 | 0.138 | -0.0134 | -0.0534 | 0.217 | 0.434 | 0.856 | 0.159 | 0.726 | 0.793 | 0.0874 | 0.0294 | 0.69 | 0.862 | 0.0868 | -0.328 | 0.255 | 0.758 | 0.863
TCTTGTAGATCAATAGAGCTTAAGAAAGTGCGCT | -0.769 | -0.425 | -0.995 | -0.356 | -0.706 | 0.188 | -0.467 | 0.973 | 2.31 | 1.85 | 1.24 | 0.112 | -0.281 | 0.00059 | -0.672 | -0.158 | -0.534 | -0.251 | -1.02 | -0.557
TTACCCAGGTGAGCTGAGGTCGTTGATCCAACTC | 1.83 | 0.726 | -0.313 | 0.515 | -1.12 | 1.35 | 0.177 | 0.382 | -0.172 | 0.184 | 0.846 | 1.89 | -1.04 | -0.726 | 0.267 | 4.2 | 0.439 | 1.55 | -1.01 | 1.1
CAAACTAGGCCACGAAAGGTCAAAGTCGAATGAC | 5.14 | 6.19 | 5.85 | 5.69 | 1.75 | 6.2 | 7.45 | 6.7 | 4.3 | 6.62 | 7.17 | 7.41 | 1.6 | 1.85 | 4.86 | 5.73 | 1.95 | 6 | 2.49 | 4.68
CCAGACAGGTGAGAAGGTAACTCACCCTCGATTA | -0.00684 | 0.259 | -0.0683 | 0.491 | -0.394 | 1.09 | 0.731 | 0.509 | -0.0353 | -0.0765 | 0.889 | 0.707 | -0.339 | -0.245 | 0.968 | 0.325 | 0.219 | 0.748 | 0.925 | 0.764
CCTCGGAGGGCAACAGGAGGTCAGAGCTGCCAGA | 2.19 | 3.83 | 1.29 | 2.23 | -0.758 | 3.02 | 0.969 | 1.32 | -0.587 | 0.405 | 0.555 | 1.54 | -1.74 | -1.13 | 1.67 | 3.35 | -0.207 | 3.63 | 0.286 | 3.71
CGTCAAAGTTCAACTAAGGTAACGAAAAGCACGC | 7.29 | 6.07 | 3.55 | 3.97 | 2.13 | 5.07 | 4.84 | 5.42 | 2.21 | 4.48 | 0.421 | 2.48 | 0.738 | 0.747 | 4.18 | 5.19 | 4.69 | 4.25 | 2.25 | 5.13
GCGACTGGGGCAAAGCAGGTTATCATAAGGTTGG | 0.502 | 0.29 | -0.027 | 0.318 | -0.831 | 1.41 | 1.29 | 1.17 | -0.476 | 0.229 | 4.56 | 3.61 | -0.685 | -0.693 | -0.345 | 0.44 | -0.841 | 0.549 | -0.943 | 0.894
GCTTACGGATCAAAGGTTATAGCATGAATAGAAT | 1.93 | 2.43 | 0.189 | 2.49 | -0.332 | 4.12 | 5.77 | 6.43 | 4.61 | 7.07 | -0.119 | 1.82 | 0.708 | 0.266 | 0.616 | 2.38 | -0.00589 | 3.61 | 0.0862 | 1.42
